From PubChem BioAssay
Luciferase inh – inhibitors of firefly (Photinus pyralis) luciferase. 76,000 tested, 2.5% active. Potency, µM (titrated, usually from 115 µM), most hits filed as inhibitors. purified P. pyralis luciferase, luminescence, biochemical. P08659. AID 1347043; note: % is set by controls: 0 for no effect and ±100 for the full control effect; nearly all actives have a fitted effect of over 65% in size
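FLuc 10nM, D-luciferin 10uM, ATP 10uM, Mg acetate 10mM, Tris acetate pH 7.5, Tween/BSA; cpd qHTS; enzyme added last; CCD luminescence.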
HEK cytotox – kills HEK 293 cells; HEK 293 viability, ATP luminescence (CellTiter-Glo), 48-72 h; Potency, µM (doses to about 115 µM), inactives show top-dose activity change, negative = cytotoxicity, most hits filed as inhibitors; 94,000 tested, 6.6% active; note: % is set by controls: 0 for no effect and ±100 for the full control effect; nearly all actives have a fitted effect of over 60% in size
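CellTiter-Glo luminescence (cellular ATP) was read after 48 or 72 hr of compound exposure at 37 degree Celsius. Cells were HEK 293 plated at 250 cells/well.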
3T3 cytotox – NIH 3T3 cell cytotoxicity; NIH 3T3 viability, CellTiter-Glo ATP luminescence, 48-72 h; Potency, µM (top dose mostly 96.7 µM), for inactives: top-dose activity change, negative = cytotoxicity, usual class: inhibitors; 94,000 tested, 4.3% active; AID 1345082; note: % is set by controls: 0 for no effect and ±100 for the full control effect; nearly all actives have a fitted effect of over 55% in size
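First NIH 3T3 cells are plated at 400 cells/well; next compound is pinned in; then plates incubate 48 or 72 hr at 37 °C; finally CellTiter-Glo is added and luminescence read after 10 min.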
GPT2 inh – GPT2 alanine aminotransferase inhibition. AID 1671188. Q8TD30. Potency, µM (top dose mostly 57.7 µM), for inactives: top-dose activity change, negative = inhibition, hits mostly inhibitors. Recombinant GPT2, coupled pyruvate oxidase/HRP Amplex Red fluorescence. 100,000 tested, 0.25% active; note: % is set by controls: 0 for no effect and ±100 for the full control effect; nearly all actives have a fitted effect of over 60% in size
Target sequence (Q8TD30 whole entry, looked up): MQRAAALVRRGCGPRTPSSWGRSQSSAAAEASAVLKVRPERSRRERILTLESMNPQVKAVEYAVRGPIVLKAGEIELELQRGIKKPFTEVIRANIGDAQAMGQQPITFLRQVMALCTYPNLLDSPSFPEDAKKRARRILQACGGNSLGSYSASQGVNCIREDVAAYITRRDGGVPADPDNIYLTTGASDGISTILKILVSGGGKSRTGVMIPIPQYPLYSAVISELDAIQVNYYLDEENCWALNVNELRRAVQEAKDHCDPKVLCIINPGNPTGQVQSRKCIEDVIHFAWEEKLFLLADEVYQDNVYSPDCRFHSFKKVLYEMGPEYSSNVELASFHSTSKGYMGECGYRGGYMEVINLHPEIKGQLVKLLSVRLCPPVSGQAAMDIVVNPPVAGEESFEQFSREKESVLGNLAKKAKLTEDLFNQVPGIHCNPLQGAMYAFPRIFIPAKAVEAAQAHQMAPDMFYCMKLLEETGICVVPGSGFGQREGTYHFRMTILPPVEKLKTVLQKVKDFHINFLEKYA
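GPT2 10ng/uL, a-KG 250uM, L-Ala 2mM, HEPES pH7.5 + 0.0001% Tween; 30 min RT. Then Amplex mix (PO/HRP/ThPP), 30 min RT dark, fluorescence. AOA 50uM used as positive control.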
NPR1 antag – blocks ANP-stimulated signaling of human Npr1 receptor; P16066; HEK293 hNpr1 GloSensor cGMP, ANP-stimulated luminescence; Potency, µM (series often up to 46.3 µM), for the others: top-dose activity change, negative = inhibition, usual class: inhibitors; 76,000 tested, 1.6% active; AID 1347048; calls by dose curve; note: % is set by controls: 0 for no effect and ±100 for the full control effect; nearly all actives have a fitted effect of over 60% in size
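HEK293 cells stably expressing human Npr1 and cGMP GloSensor pGS-40F, loaded 2 h with 2% GloSensor reagent, given compound 30 min at room temperature. Luminescence read before and 20 min after 0.1 nM hNppA.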
NPR1 antag cnf – confirmation of human Npr1 natriuretic peptide receptor antagonists; AID 1347044; 1,400 tested, 76% active; shares compounds with NPR1 antag; HEK293 hNpr1 cGMP GloSensor luminescence, ANP-stimulated; Potency, µM (highest dose often 57.6 µM), for the others: at the highest dose activity change, negative = inhibition, actives largely listed as inhibitors; calls by dose curve; note: nearly all actives have a fitted effect of over 70% in size
Npr2 selectivity – hNpr2 antagonism, selectivity versus Npr1; shares compounds with NPR1 antag; HEK293 hNpr2 GloSensor cGMP luminescence, CNP-stimulated; Potency, µM (series often up to 57.6 µM), for the others: top-dose activity change, negative = inhibition, usual class: inhibitors; 1,400 tested, 67% active; calls by dose curve; note: nearly all actives have a fitted effect of over 70% in size
FLuc inh counter – inhibits firefly luciferase, false Npr1 antagonist flag | Potency, µM (doses to about 57.6 µM), for inactives: at the highest dose activity change, negative = inhibition, usual class: inhibitors | shares compounds with NPR1 antag | 1,400 tested, 0.7% active | purified FLuc enzyme, luminescence, Km substrate; note: 0% is about no effect
GloSensor cGMP – counter-screen for Npr1 antagonists: GloSensor control cell line | HEK293 GloSensor cGMP, SNP-stimulated, luminescence | 1,400 tested, 69% active | Potency, µM (top dose mostly 57.6 µM), for the others: at the top dose activity change, negative = inhibition, usual class: inhibitors | shares compounds with NPR1 antag; calls by dose curve; note: % is set by controls: 0 for no effect and ±100 for the full control effect; nearly all actives have a fitted effect of over 70% in size
Numbers without * were called inactive; i = inactive; ? = inconclusive; . = no result shown; [ ] = dose if it differs, or a comment. Rows were chosen to be rich in hits. Some 10% of all compounds tested hit in one or more screens of this group. Unless noted, calls come from the whole dose curve; as a rule, active = well fitted curve in the direction sought with a large enough effect; inconclusive = small, poorly fitted or top-dose-only effect, or another doubt; inactive = no such curve, though single readings can be large; an effect the other way counts as inactive or inconclusive. Potency is the fitted concentration of half-maximal effect.

SMILES	Luciferase inh	HEK cytotox	3T3 cytotox	GPT2 inh	NPR1 antag	NPR1 antag cnf	Npr2 selectivity	FLuc inh counter	GloSensor cGMP
CC1=C[C@@H](CN2CCOCC2)[C@H](C(C)C)C[C@H]1Cc1nnc(-c2ccncc2)o1	i	?	?	2%[88.5 µM]	?	?	-27%[86.2 µM]	2%[86.2 µM]	-16%[86.2 µM]
CNC(=O)C1CCN(C(=O)c2ccc(-c3cncnc3)cc2)CC1	.	-12%[172 µM]	-14%[138 µM]	.	.	.	.	.	.
CNC(=O)c1cc(C2CC2)nc2c1c(C1CCCN1C(=O)OC)nn2C (stereo unspecified)	.	-1%	-22%	.	.	.	.	.	.
COc1ccc(CN2C[C@@H](F)[C@@H](OCc3nc4ccc(C(F)(F)F)cc4[nH]3)C2)cn1	i	?	?	?	32µM*	28µM*	31µM*	-12%[86.2 µM]	?
COc1ccc(-c2cc(N3CCN(C(=O)c4ccccc4Br)CC3)n[nH]2)cc1	i	?	?	i	?	.	.	.	.
CCc1nc(-c2c3n(c(=O)n(CC(=O)NCc4ccc(Cl)cc4)c2=O)CCCC3)no1	i	-3%	-7%	i	-1%	.	.	.	.
CCc1ncc2c(=O)n(Cc3ccc(OC)cc3)ccn12	i	?	-26%	-11%	10µM*	12µM*	12µM*	-3%	8.6µM*
CN(C)C(CNC(=O)c1cn(C2CCC(N)CC2)nn1)c1ccccn1 (stereo unspecified)	i	-4%	3%	i	3%	.	.	.	.
O=C(NC1CCN(c2cc(-c3ccc(F)cc3)[nH]n2)CC1)c1ccc(F)c(Cl)c1	i	?	32µM*	i	?	24µM*	?	-3%	?
O=C(Nc1ccccc1)N1CC(Oc2ccc(-c3noc(-c4ccncc4)n3)cc2)C1	i	?	-25%	i	11µM*	6.1µM*	8.6µM*	-1%	6.1µM*
Cc1ccc(C)c(C(=O)Nc2ccc3c(N4CCCC4)ncnc3c2)c1	i	?	?	i	-2%	.	.	.	.
COc1ccc(C(=O)NC2CCN(c3cc(-c4ccc(F)cc4)[nH]n3)CC2)c(C)c1	i	?	?	i	0%	?	?	2%	-20%
O=C(NCc1nnc2ccc(-c3ccccc3)nn12)c1cc2ccccc2[nH]1	?	?	?	2%	-20%	.	.	.	.
O=C(c1cccc(F)c1)N1CCN(c2cc(-c3ccc(Cl)cc3)[nH]n2)CC1	i	?	?	-1%	?	24µM*	?	-5%	?
CCN1c2cc(C(=O)Nc3ccc(Cl)cc3)ccc2C(=O)N2CCCCC21 (stereo unspecified)	i	?	?	-9%	-1%	.	.	.	.
COc1ccc(-c2noc(CC3CCN(C(=O)CCc4ccccc4)CC3)n2)cc1	i	35µM*	?	i	13µM*	19µM*	22µM*	0%	17µM*
COc1cccc(C(=O)N2CCC3(C2)NC(=O)N(Cc2ccc(Cl)cc2)C3=O)c1 (stereo unspecified)	i	?	?	i	?	?	?	1%	-29%
CNc1cccnc1OC1CCN(S(=O)(=O)c2ccc3c(c2)CCC3)C1 (stereo unspecified)	i	?	?	i	-19%	.	.	.	.
COc1ccccc1C(CC(=O)NCC(C)C)c1cn(C)c2ccccc12 (stereo unspecified)	i	?	-11%	i	?	?	?	-2%	-21%
O=C1COc2ccc(N3CCCC3)nc2CN1Cc1ccc(C(F)(F)F)cc1	i	79µM*	?	i	?	40µM*	?	0%[86.2 µM]	?
Nc1nccc(-c2ccc3noc(-c4ccc(Cl)cc4)c3c2)n1	.	.	.	3%	.	.	.	.	.
C=CCN(C)C(=O)CC1COc2ccc(C(=O)N(C)C)cc2N1C (stereo unspecified)	i	-9%	-12%	3%	5%	-6%	-7%	2%	-7%
COc1cc(NC(=O)Cn2c(N3CCC(C)CC3)nc(C)cc2=O)cc(OC)c1	i	?	?	-11%	6.3µM*	9.7µM*	12µM*	3%	6.9µM*
COc1ccccc1-c1[nH]nc2ncc(C(=O)NCC3CC3)nc12	i	?	?	i	?	?	25µM*	0%[86.2 µM]	3%[86.2 µM]
COc1ccc(C(=O)N2CCCC3(CC(c4cccc(C(F)(F)F)c4)=NO3)C2)cc1 (stereo unspecified)	i	?	?	-5%	-23%	.	.	.	.
SMILES	Luciferase inh	HEK cytotox	3T3 cytotox	GPT2 inh	NPR1 antag	NPR1 antag cnf	Npr2 selectivity	FLuc inh counter	GloSensor cGMP
Cc1ccc(C(=O)N2CCC(n3cc(-c4nc(C5CC5)no4)nn3)C2)s1 (stereo unspecified)	i	?	-25%	i	16µM*	24µM*	24µM*	-2%	14µM*
O=C(Nc1ccc(Cl)cc1)c1nc2c(o1)CCN(Cc1ccc3c(c1)CCO3)CC2	i	?	?	?	5µM*	6.3µM*	11µM*	2%[86.2 µM]	8.9µM*
Cc1ccccc1[C@H]1C[C@@H](O)[C@@H](O)[C@@H]1NC(=O)c1nc2ccccc2s1	i	?	?	0%[88.5 µM]	-11%[70.6 µM]	.	.	.	.
O=C(Nc1ccc(Oc2ccccc2)cc1)c1cc2n(n1)CC(c1ccc(Cl)cc1)OC2 (stereo unspecified)	i	?	-28%	-1%	3.5µM*	3.9µM*	4.8µM*	2%	3.9µM*
O=[S+]([O-])(c1cccs1)N1CCN(Cc2ccccc2-c2cccnc2)CC1	.	?	?	-13%	.	.	.	.	.
O=[S+]1([O-])NC2(CCN(Cc3ccc(OC(F)(F)F)cc3)C2)CNc2ccccc21 (stereo unspecified)	i	50µM*	?	i	?	9.7µM*	12µM*	0%	11µM*
CCOc1ccc(C(=O)N2CCCN(c3cc(-c4ccc(Cl)cc4)[nH]n3)CC2)cc1OCC	i	?	?	i	11µM*	15µM*	17µM*	5%	15µM*
